High-throughput results deposited in PubChem by National Center for Advancing Translational Sciences (NCATS).
Sampled rows, rich in hits. Any-hit rate of the full collection: about 11%.
Pf growth 48h – Primary qHTS for delayed death inhibitors of the malarial parasite plastid, 48 hour incubation. Potency, µM (series often up to 28.7 µM), hits mostly inhibitors. P. falciparum luciferase growth in erythrocytes, 48 h. actives 5.9% (n = 310,000)
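First compound was added to culture medium, then infected red cells at 0.1% parasitemia and 2% hematocrit (final). After incubation at 37 C under 5% CO2, luciferase detection reagent was dispensed and light output recorded.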
Vaccinia Venus – qHTS for Stage-Specific Inhibitors of Vaccinia Orthopoxvirus: Venus Reporter Primary qHTS; Vaccinia virus Venus reporter expression, fluorescence; Potency, µM (top dose mostly 36.5 µM), actives largely listed as inhibitors; actives 0.46% (n = 330,000); AID 720580, 2013; calls by dose curve; tested in A549 cells; note: nearly all actives have a fitted effect of over 30% in size
HCV inh – qHTS Assay for Inhibitors of Hepatitis C Virus (HCV) | Huh7.5.1 HCVcc-Cre infection, luciferase reporter, 44 h | Potency, µM (series often up to 41.8 µM), usual class: inhibitors | actives 3.4% (n = 340,000) | AID 651820, 2012
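A cell-based infection assay in which seeded cells (1,000 per well) receive test compound after 4 h, are inoculated with HCVcc-Cre at approximately 0.5 moi, and are incubated 44 h before luminescence detection.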
NS1 inh – qHTS Assay for Inhibitors of Influenza NS1 Protein Function; Potency, µM (titrated, usually from 46.1 µM); actives 0.4% (n = 270,000); AID 2326, 2010; calls by dose curve; note: actives are rising curves; nearly all actives have a fitted effect of over 50% in size
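A cell-based growth assay was used: compounds that relieve NS1-induced slow growth of budding yeast raise OD600. Assay medium was yeast nitrogen base with ammonium sulphate and -URA supplement, pH 6.0, with 2% galactose.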
Pf growth 96h – Primary qHTS for delayed death inhibitors of the malarial parasite plastid, 96 hour incubation. P. falciparum luciferase reporter growth, 96 h. Potency, µM (doses to about 28.7 µM), hits mostly inhibitors. actives 6.9% (n = 320,000). AID 504834, 2011
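96 h incubation, 37 C, 5% CO2, of luciferase-reporter P. falciparum-infected RBCs (2% hematocrit, 0.05% parasitemia final) with test compounds; endpoint luminescence.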
VACV mCherry inh – qHTS for Stage-Specific Inhibitors of Vaccinia Orthopoxvirus: mCherry Reporter Primary qHTS. actives 0.63% (n = 310,000). Potency, µM (series often up to 36.5 µM), usual class: inhibitors. AID 720579, 2013. Vaccinia virus mCherry reporter infection, fluorescence; calls by dose curve; tested in A549 cells; note: nearly all actives have a fitted effect of over 35% in size
Hits are given with their value; 0 = inactive; ? = inconclusive; - = not tested or not shown; [ ] = another dose, or the depositor's remark. Unless noted, calls come from the whole dose curve; as a rule, active = well fitted inhibition curve with a large enough effect; inconclusive = small, poorly fitted or top-dose-only effect, or another doubt; inactive = no such curve, though single readings can be large or run the other way.

SMILES	Pf growth 48h	Vaccinia Venus	HCV inh	NS1 inh	Pf growth 96h	VACV mCherry inh
CCn1c2ccccc2c2c3ncc4cccn4c3ccc21	0	0	11µM	0	0	0
COc1ccc(S(=O)(=O)N2CCC(C(=O)N[C@@H](C)C(=O)N3CCCC3)CC2)cc1	-	0	-	-	-	0
C=CCn1c(C)cc(C)c(C#N)c1=O	0	-	0	0	0	-
CCOc1ccc(C(C(=O)NC2CCCC2)N(Cc2ccccc2)C(=O)c2nsc(Cl)c2Cl)cc1 (configuration not stated)	13µM	-	?	0	?	-
CCOc1ccc(NC(=O)Nc2nc(SCC)ns2)cc1	0	0	?	0	4.1µM	0
Nc1nonc1-n1nnc(C(=O)N/N=C/c2c(F)cccc2Cl)c1-c1ccc2c(c1)OCO2	13µM	-	0	0	6.6µM	-
Cc1ccc(C)c(NS(=O)(=O)c2ccc(-c3ccc(=O)[nH]n3)o2)c1	0	-	0	0	?	-
CCCCn1c(O)c(C(CC)=NCc2ccc(F)cc2)c(=O)[nH]c1=O	?	-	?	0	?	-
COc1ccccc1NC(=O)CC(=O)Nc1ccccc1OC	0	0	0	0	0	0
COc1ccc(C2Nc3ccccc3C(=O)N2NS(C)(=O)=O)cc1 (configuration not stated)	0	0	0	-	0	0
CN(C(=O)c1cccc(NC(=O)Cc2ccc(NC(=O)C3CCN(C(=O)c4ccccc4)CC3)cc2)c1)C1CCC1	-	0	0[8.37 µM]	-	-	0
CN1CCc2cccc3c2[C@@H]1Cc1ccc(O)c(O)c1-3	2.62µM	0	0[8.37 µM]	0	2.62µM	0
Cc1noc(C)c1COc1ccc(C(=O)NCc2ccccn2)cc1	0	0	0	0	9.3µM	0
Cc1cccc(-n2ncc(C(=O)N3CCN(C4CCCCC4)CC3)c2C2CCN(C(=O)OC(C)(C)C)CC2)c1	-	0	-	-	-	0
NS(=O)(=O)c1ccc(CCNc2nc(CN3CCCCC3)nc3sc4c(c23)CCC4)cc1	12µM	-	?	0	6.6µM	-
O=C(COc1ccccc1Cl)Nc1ccc(OCc2cc(=O)n3ccsc3n2)cc1	-	0	-	-	-	0
O=S(=O)(NCCCN1CCOCC1)c1ccc2c(c1)OCCO2	0	0	0	-	10µM	0
COCCN1C(=O)c2ccccc2C(C(=O)NCCCN2CCCC2)C1c1c[nH]c2ccccc12 (configuration not stated)	13µM	0	0	0	0	-
Cc1cc(C)n(-c2cc(N3CCN(C(=O)c4ccc(C(C)(C)C)cc4)CC3)ccc2[N+](=O)[O-])n1	4.7µM	?	?	0	9.3µM	0
CCCCc1nc2ccccc2[nH]1	0	0	0	0	0	0
Cc1ccc2nc(-c3ccccn3)cc(C(=O)N3CCN(c4ncccn4)CC3)c2c1	0	0	0	0	2.62µM	-
CN(C)c1ccc(S(=O)(=O)NCC(=O)NCCC2=CCCCC2)cc1[N+](=O)[O-]	12µM	0	0	-	?	0
CCCN1CCC(N2CCN(c3ccc([N+](=O)[O-])cc3)CC2)CC1	?	-	0	0	5.9µM	-
O=C(O)C1C2C=CC(C2)C1C(=O)Nc1ccc(C(=O)N2CCCCC2)cc1 (configuration not stated)	0	0	0	0	-	0
NC(=O)NOCc1ccc(Cl)cc1Cl	0	0	0	0	0	0
SMILES	Pf growth 48h	Vaccinia Venus	HCV inh	NS1 inh	Pf growth 96h	VACV mCherry inh
CCN1CCN(S(=O)(=O)Cc2ccccc2)CC1	0	0	0	0	0	0
CCOc1ccc(NC(=O)C(CC(=O)O)Cc2ccc(Br)cc2)cc1 (configuration not stated)	0	0	0	0	9.3µM	0
CCC(=O)Nc1nnc(SCC(=O)Nc2ccc3c(c2)OCCO3)s1	0	0	0	0	0	0
CCOC(=O)C1=CC[C@]2(C)c3c(c4ccccc4n3C)C(=O)C1N2C	13.1µM	0	0	-	?	0
COc1nc(-c2ccccc2)ncc1S(=O)(=O)c1ccccc1	?	-	?	0	?	-
N=c1n(N)c2ccccc2n1CC(=O)c1ccc(Br)cc1	0	0	13µM	0	0	0
Cc1ccnc2c1ccc1c(C)ccnc12	2.6µM	-	5.6µM	-	4.7µM	-
CN(C)S(=O)(=O)c1ccc(C(=O)Nc2ccc3c(c2)CCC3)cc1	0	-	?	0	0	-
COc1ccc(Nc2nnc(SCC3CCCCO3)s2)cc1 (configuration not stated)	3.7µM	-	0	0	13.1µM	-
Cc1cc(=O)c2c(O)c3c(O)cc(=O)c4c3c3c(cc(O)c1c23)C(C)(C)C=4O	2.7µM	-	-	-	1.5µM	-
Nc1cccnc1Sc1ccc(Cl)cc1	0	-	0	0	0	-
CC(C)c1csc(CN2CCN(CCc3ccccc3)C(CCO)C2)n1 (configuration not stated)	?	-	0	0	1.7µM	-
COC(=O)c1ccc(C(=O)N2CCCC(Nc3ccc(F)c(F)c3)C2)cc1 (configuration not stated)	0	0	-	0	0	0
O=C(C1CCC(Cn2c(=S)[nH]c3ccccc3c2=O)CC1)N1CCN(c2ccccc2)CC1 (configuration not stated)	-	0	10µM	0	-	?
COc1ccc(COCC(O)CN2CCN(S(=O)(=O)c3c(F)cccc3F)CC2)cc1OC (configuration not stated)	-	0	35.5µM	-	-	0
COc1cc(C#Cc2c(-c3cncn3C)n(C)c3ccc(-c4ccc(OC)c(OC)c4)cc23)cc(OC)c1	1.31µM	0	?	-	5.22µM	0
COc1ccc(C2=NS(=O)(=O)N(C)C(C(=O)N3C(C)CCCC3C)=C2)cc1 (configuration not stated)	?	0	0	0	?	0
O=C(NC1CC1)C1CCN(C2CCN(C(=O)Cc3ccc4c(c3)OCO4)CC2)CC1	0	0	0	0	12µM	0
OCCC#Cc1ccc(CN2CCN(CCc3ccccc3)C(CCO)C2)cc1 (configuration not stated)	?	0	0	0	8.3µM	0
CC(=O)/C(N=Nc1ccc2c(c1)OCCO2)=C(\C)O	0	-	0	-	0	-
COc1ccc(OC)c(Nc2nc(NCCO)c3ccccc3n2)c1	2.08µM	0	?	0	?	0
CN(C)S(=O)(=O)c1ccc2c(c1)nc(CCC(=O)Nc1ccc3c(c1)OCO3)n2C	?	0	0	0	?	0
Cc1ccc(Cl)cc1NC(=O)C[n+]1ccc(Cc2ccc([N+](=O)[O-])cc2)cc1	?	-	?	-	1.9µM	-
c1ccc(-c2nnc(C(c3ccccc3)c3ccccc3)o2)cc1	?	0	0	0	7.38µM	0
C=CCN(CC=C)S(=O)(=O)c1ncn[nH]1	0	0	0	0	0	-
